{"source": "PubChem BioAssay (Tox21)", "note": "Values joined by “and” are separate entries in the source; they are usually repeats but may differ in a detail not shown here. Identical values can stand only once. Records with an inconclusive call do not appear. Where a call stands in place of a potency, no number is given. Values without a mark were called inactive. Active and inactive are the calls of the source. Calls come from the whole dose curve; as a rule, active = well fitted cell-killing curve with a large enough effect in the repeat runs; inconclusive = weak or mixed curves, or effect the other way; inactive = no such curve, though single readings can be large or run the other way. Potency is the fitted concentration of half-maximal effect.", "data": [{"experiment": "Caspase-3/7 induction in CHO-K1 cells by small molecules, qHTS cell viability counter screen (AID 1346979); note: nearly all actives have a fitted effect of over 35% in size", "details": "CellTiter-Fluor fluorescence, 17 h; series mostly up to 92.4 µM", "text": "National Center for Advancing Translational Sciences [NCATS]\nNIH Chemical Genomics Center [NCGC]\nU.S. Environmental Protection Agency [EPA]\nNational Institutes of Environmental Health Sciences [NIEHS]\nNational Toxicology Program [NTP]\nU.S. Food and Drug Administration [FDA]\nApoptosis is a process of programmed cell death and plays a central role in the development of multicellular organisms. It is a highly regulated process and induces cell death by activating caspases, which are the members of cysteine aspartic acid-specific protease (caspase) family. Caspases involved in apoptosis are classified by their mechanism of action as initiator caspases (caspase-2, -8, -9 and -10) and executioner caspases (caspase-3, -6, and -7). Inhibition of apoptosis results in number of cancers, autoimmune diseases, inflammatory diseases and viral infection. To identify small molecule compounds that induce apoptosis, a homogeneous, luminescent Caspase-Glo 3/7 assay was used. Wild type CHO-K1 cells were used to screen Tox21 libraries for identifying caspase-3/7 activity inducers. Also cytotoxicity of the compounds was tested in parallel by measuring the cell viability using CellTiter-Fluor assay system in the same wells.\nTox21 Assay Protocol Summary:\nCHO-K1 cells were dispensed at 1,500 per well in 5uL of culture medium into white solid bottom 1536-well plates (Corning Life Sciences, Corning, NY) using a Multidrop Combi (Thermo Scientific, Waltham, MA) dispenser. The assay plates were incubated at 37 C and 5% CO2 for 5hr, and then 23nL of compounds dissolved in DMSO and positive control were transferred using a Pintool station (Wako, San Diego, CA). The assay plates were incubated at 37C and 5% CO2 for 17hr. For cytotoxicity read, after 16hr incubation at 37C, 1uL CellTiter-Fluor reagent (Promega Corporation, Madison, WI) was added to each well of the assay plates using Flying Reagent Dispenser (FRD, Aurora Discovery, San Diego, CA). After 1hr incubation at 37C and 5% CO2, the fluorescence signal was quantified using a ViewLux plate reader (PerkinElmer, Shelton, CT).", "values": [{"smiles": "O=C1c2ccccc2S(=O)(=O)N1CCCCN1CCN(c2ncccn2)CC1", "Potency": "inactive"}, {"smiles": "C=CC(=O)OCCOCCOC(=O)C=C", "Potency": "15.4 µM (active)"}, {"smiles": "CN(C)c1ccc(CCO)cc1", "Potency": "inactive"}, {"smiles": "NCC(=O)CCC(=O)O", "Potency": "inactive"}, {"smiles": "Nc1ccc(S(=O)(=O)Nc2ccccc2)cc1", "Potency": "inactive"}, {"smiles": "C[C@@H](c1ncncc1F)C(O)(Cn1cncn1)c1ccc(F)cc1F", "note": "(stereo not given in full)", "Potency": "inactive"}, {"smiles": "Cc1ccc(C(=O)Oc2ccc(C(O)CNC(C)(C)C)cc2OC(=O)c2ccc(C)cc2)cc1", "note": "(stereo not given)", "Potency": "29.8 µM (active)"}, {"smiles": "CN(C)c1ccc(C(c2ccccc2)c2ccc(N(C)C)cc2)cc1", "Potency": "1.09 µM (active)"}, {"smiles": "CCOC(=O)C(=O)CCc1ccccc1", "Potency": "inactive"}, {"smiles": "CC[N+](C)(CC)CCOC(=O)C(O)(c1ccccc1)C1CCCCC1", "note": "(stereo not given)", "Potency": "inactive"}, {"smiles": "CN(C)CCOC(c1ccccc1)c1ccc(Br)cc1", "note": "(stereo not given)", "Potency": "inactive"}, {"smiles": "O=C(O)c1ccc(S(=O)(=O)O)cc1C(=O)O", "Potency": "inactive"}, {"smiles": "C[N+]1(CC2COC(c3ccccc3)(C3CCCCC3)O2)CCCCC1", "note": "(stereo not given)", "Potency": "inactive"}, {"smiles": "CN1CCN(C(c2ccccc2)c2ccccc2)CC1", "Potency": "inactive"}, {"smiles": "CCCCC", "Potency": "inactive"}, {"smiles": "CCCCC(CC)COC(=O)CCCCCCCCC(=O)OCC(CC)CCCC", "note": "(stereo not given)", "Potency": "inactive"}, {"smiles": "Cc1cccc(Nc2ccccc2)c1", "Potency": "inactive"}, {"smiles": "C=CC(=O)OCCOCCOCCOCCOC(=O)C=C", "Potency": "8.68 µM (active) and 13.6 µM (active)"}, {"smiles": "CCO[Si](CCCCl)(OCC)OCC", "Potency": "inactive"}, {"smiles": "NCc1ccccc1Sc1ccccc1CO", "Potency": "inactive"}, {"smiles": "CCCCC1=NC2(CCCC2)C(=O)N1Cc1ccc(-c2ccccc2-c2nn[nH]n2)cc1", "Potency": "29.8 µM (active)"}, {"smiles": "CCO[C@H](Cc1ccc(OCCc2ccc(OS(C)(=O)=O)cc2)cc1)C(=O)O", "Potency": "inactive"}, {"smiles": "CC1=CC=C(C(C)C)CC1", "Potency": "inactive"}, {"smiles": "O=C1C(O)=C(O)C(=O)C(O)=C1O", "Potency": "inactive"}, {"smiles": "CC1CCC(=O)C1=O", "note": "(stereo not given)", "Potency": "inactive"}, {"smiles": "Cc1cc(N)c2cc(NC(=O)Nc3ccc4nc(C)cc(N)c4c3)ccc2n1", "Potency": "inactive"}, {"smiles": "C[Si](C)(CCCN)O[Si](C)(C)CCCN", "Potency": "inactive"}, {"smiles": "C=CCOc1ccccc1OCC(O)CNC(C)C", "note": "(stereo not given)", "Potency": "inactive"}, {"smiles": "CCOC(=O)C(O)c1ccccc1", "note": "(stereo not given)", "Potency": "inactive"}, {"smiles": "S=C([S-])NCCNC(=S)[S-].[Mn+2]", "Potency": "inactive"}, {"smiles": "CCCC(=O)Nc1ccc(O)c(C(C)=O)c1", "Potency": "inactive"}, {"smiles": "CC/C=C\\CCOC(=O)CC", "Potency": "inactive"}, {"smiles": "O=C(O)c1nc(Cl)c(Cl)c(Cl)c1Cl", "Potency": "inactive"}, {"smiles": "CCc1cc(C2=C(C(=O)O)N(c3ccccc3C(F)(F)F)S(=O)(=O)c3ccccc32)cc2c1OCO2", "Potency": "30.3 µM (active)"}, {"smiles": "O=[N+]([O-])c1ccc(NCCO)c(OCCO)c1", "Potency": "48.6 µM (active)"}, {"smiles": "CC(C)(CO)[N+](=O)[O-]", "Potency": "inactive"}, {"smiles": "C/C(=C(\\CCOP(=O)(O)O)SC(=O)c1ccccc1)N(C=O)Cc1cnc(C)nc1N", "activity change, negative = cytotoxicity": "2.5% [at 8.39 µM]"}, {"smiles": "CCN(CC)c1ccc2c(-c3ccccc3C(=O)O)c3ccc(=[N+](CC)CC)cc-3oc2c1", "Potency": "2.17 µM (active)"}, {"smiles": "COc1ccc(C)cc1[N+](=O)[O-]", "Potency": "inactive"}, {"smiles": "O=C1OC(=O)C2C3C=CC(C3)C12", "note": "(stereo not given)", "Potency": "inactive"}]}]}
